# In paper PMC7862700, “An all-to-all approach to the identification of sequence-specific readers for epigenetic DNA modifications on cytosine”:
# Key:
# Experiment in all cases: DAPPL (digital affinity profiling via proximity ligation, sequencing); 10 mM Tris-HCl pH 7.5, 50 mM NaCl, 1 mM DTT, 4% glycerol, room temperature, 30 min; GST-TFs on glutathione beads, 16-mer random dsDNA library, 0.1% formaldehyde crosslink after washing; high values mean tight binding
# [1] = target: T1, FLI1 (Homo sapiens, UniProt Q01543 1-452); settings: protein: recombinant; tags: N-terminal GST; dsDNA, one strand shown
# T1 sequence: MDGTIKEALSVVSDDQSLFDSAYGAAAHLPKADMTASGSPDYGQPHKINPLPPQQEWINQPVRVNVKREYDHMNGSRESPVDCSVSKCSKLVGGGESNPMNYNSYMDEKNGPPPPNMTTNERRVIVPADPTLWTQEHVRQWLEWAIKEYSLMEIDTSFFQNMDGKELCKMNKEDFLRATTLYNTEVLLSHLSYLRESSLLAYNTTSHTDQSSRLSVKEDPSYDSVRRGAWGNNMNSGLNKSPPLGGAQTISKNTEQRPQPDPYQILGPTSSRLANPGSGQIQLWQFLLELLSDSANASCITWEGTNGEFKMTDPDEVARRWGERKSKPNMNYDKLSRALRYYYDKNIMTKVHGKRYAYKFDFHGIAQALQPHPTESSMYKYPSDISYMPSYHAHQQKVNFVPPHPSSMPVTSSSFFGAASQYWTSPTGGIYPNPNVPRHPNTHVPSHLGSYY
# How it was run: (§1)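 After expression in yeast as GST fusions, human transcription factors were bound to glutathione beads, DNA-barcoded and mixed with a tag-only sample. The pools were incubated with 200 nmole of a 16-mer random double-stranded DNA library in Tris/NaCl/DTT/glycerol buffer (30 min, room temperature), washed and crosslinked with 0.1% formaldehyde. Proximity ligation with BsaI/T4 ligase ran for 1 h at 37 °C, before PCR amplification and sequencing on an Illumina NextSeq500. Binding signal is a hexamer's read frequency for a factor divided by its frequency for the tag-only sample.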
# [2] = target: T2, ELK1 (Homo sapiens, UniProt P19419 1-428); settings: protein: recombinant; tags: N-terminal GST; dsDNA, one strand shown
# T2 sequence: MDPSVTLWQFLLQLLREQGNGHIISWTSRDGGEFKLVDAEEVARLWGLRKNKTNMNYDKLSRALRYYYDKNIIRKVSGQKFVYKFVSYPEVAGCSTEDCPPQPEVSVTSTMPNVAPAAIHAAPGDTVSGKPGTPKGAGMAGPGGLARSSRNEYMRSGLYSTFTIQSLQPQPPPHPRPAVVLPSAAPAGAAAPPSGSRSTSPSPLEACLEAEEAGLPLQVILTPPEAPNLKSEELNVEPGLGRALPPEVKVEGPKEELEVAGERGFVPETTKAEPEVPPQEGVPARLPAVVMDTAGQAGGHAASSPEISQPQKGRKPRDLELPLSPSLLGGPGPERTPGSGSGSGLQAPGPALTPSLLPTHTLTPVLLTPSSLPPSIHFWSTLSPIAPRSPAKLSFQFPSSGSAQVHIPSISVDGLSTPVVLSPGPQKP
# How it was run: as §1
# [3] = target: T3, GABPA (Homo sapiens, UniProt Q06546 1-454); settings: protein: recombinant; tags: N-terminal GST; dsDNA, one strand shown
# T3 sequence: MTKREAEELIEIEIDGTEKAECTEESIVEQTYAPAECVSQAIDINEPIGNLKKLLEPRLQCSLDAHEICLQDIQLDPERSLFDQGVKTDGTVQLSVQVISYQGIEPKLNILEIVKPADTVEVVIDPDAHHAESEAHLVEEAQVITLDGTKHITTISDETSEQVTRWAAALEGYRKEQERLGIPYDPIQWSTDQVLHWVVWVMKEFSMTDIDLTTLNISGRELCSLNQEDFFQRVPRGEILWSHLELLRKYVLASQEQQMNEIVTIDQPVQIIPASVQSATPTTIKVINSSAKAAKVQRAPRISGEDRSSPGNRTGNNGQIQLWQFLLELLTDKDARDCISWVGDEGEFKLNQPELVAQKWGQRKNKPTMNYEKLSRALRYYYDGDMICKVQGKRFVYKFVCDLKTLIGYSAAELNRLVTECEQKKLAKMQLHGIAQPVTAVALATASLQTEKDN
# How it was run: as §1
# [4] = target: T4, ERG (Homo sapiens, UniProt P11308 1-479); settings: protein: recombinant; tags: N-terminal GST; dsDNA, one strand shown
# T4 sequence: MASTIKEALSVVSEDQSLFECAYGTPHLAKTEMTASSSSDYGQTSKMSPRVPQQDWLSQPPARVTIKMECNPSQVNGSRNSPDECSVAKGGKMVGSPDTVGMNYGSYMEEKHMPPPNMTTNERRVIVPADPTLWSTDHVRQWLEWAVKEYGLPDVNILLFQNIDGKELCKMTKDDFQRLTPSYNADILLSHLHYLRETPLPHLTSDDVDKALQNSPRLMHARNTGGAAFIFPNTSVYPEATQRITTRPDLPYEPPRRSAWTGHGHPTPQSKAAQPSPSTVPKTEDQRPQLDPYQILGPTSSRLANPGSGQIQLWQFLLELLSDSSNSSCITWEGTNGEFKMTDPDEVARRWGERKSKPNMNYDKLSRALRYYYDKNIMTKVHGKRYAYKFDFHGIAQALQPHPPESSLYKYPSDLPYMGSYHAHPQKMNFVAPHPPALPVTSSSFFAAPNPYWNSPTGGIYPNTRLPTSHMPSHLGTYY
# How it was run: as §1
# [5] = target: ELF1 (Homo sapiens, UniProt P32519 1-619); settings: protein: recombinant; tags: N-terminal GST; dsDNA, one strand shown
# How it was run: as §1
# [6] = target: T5, EHF (Homo sapiens, UniProt Q9NZC4 1-300); settings: protein: recombinant; tags: N-terminal GST; dsDNA, one strand shown
# T5 sequence: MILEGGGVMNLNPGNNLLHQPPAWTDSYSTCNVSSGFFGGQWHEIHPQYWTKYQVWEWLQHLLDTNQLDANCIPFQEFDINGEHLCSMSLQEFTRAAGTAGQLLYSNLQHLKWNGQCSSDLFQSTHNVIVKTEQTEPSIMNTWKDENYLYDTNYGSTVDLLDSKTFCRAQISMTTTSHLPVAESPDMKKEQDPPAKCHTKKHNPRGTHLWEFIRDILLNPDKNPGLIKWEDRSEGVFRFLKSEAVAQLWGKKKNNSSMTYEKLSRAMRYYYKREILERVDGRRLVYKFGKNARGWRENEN
# How it was run: as §1
# [7] = target: SPI1 (Homo sapiens, UniProt P17947 1-270); settings: protein: recombinant; tags: N-terminal GST; dsDNA, one strand shown
# How it was run: as §1
# [8] = target: SPIB (Homo sapiens, UniProt Q01892 1-262); settings: protein: recombinant; tags: N-terminal GST; dsDNA, one strand shown
# How it was run: as §1
# [9] = target: T6, ELK3 (Homo sapiens, UniProt P41970 1-407); settings: protein: recombinant; tags: N-terminal GST; dsDNA, one strand shown
# T6 sequence: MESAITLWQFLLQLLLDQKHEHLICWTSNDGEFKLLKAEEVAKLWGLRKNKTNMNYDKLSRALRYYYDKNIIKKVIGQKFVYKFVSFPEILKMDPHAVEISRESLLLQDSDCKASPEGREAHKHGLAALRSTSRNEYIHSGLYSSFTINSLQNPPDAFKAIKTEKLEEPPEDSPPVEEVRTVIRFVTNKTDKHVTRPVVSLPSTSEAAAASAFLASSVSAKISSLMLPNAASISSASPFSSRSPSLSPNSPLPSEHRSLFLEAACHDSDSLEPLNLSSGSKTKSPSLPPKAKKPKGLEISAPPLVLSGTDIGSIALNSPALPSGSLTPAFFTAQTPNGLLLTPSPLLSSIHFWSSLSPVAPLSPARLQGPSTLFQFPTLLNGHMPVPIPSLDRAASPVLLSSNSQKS
# How it was run: as §1
# [10] = target: T7, FEV (Homo sapiens, UniProt Q99581 1-238); settings: protein: recombinant; tags: N-terminal GST; dsDNA, one strand shown
# T7 sequence: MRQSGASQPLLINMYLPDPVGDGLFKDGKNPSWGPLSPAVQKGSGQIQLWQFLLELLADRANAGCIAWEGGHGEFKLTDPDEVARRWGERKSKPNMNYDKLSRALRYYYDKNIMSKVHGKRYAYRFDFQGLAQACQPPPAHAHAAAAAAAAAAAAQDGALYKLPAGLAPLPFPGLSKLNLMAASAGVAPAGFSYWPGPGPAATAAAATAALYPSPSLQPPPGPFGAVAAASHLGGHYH
# How it was run: as §1
# [11] = target: ETV5 (Homo sapiens, UniProt P41161 1-510); settings: protein: recombinant; tags: N-terminal GST; dsDNA, one strand shown
# How it was run: as §1
# [12] = target: HSF1 (Homo sapiens, UniProt Q00613 1-529); settings: protein: recombinant; tags: N-terminal GST; chain copies: 3; dsDNA, one strand shown
# How it was run: as §1
# [13] = target: T8, SPIC (Homo sapiens, UniProt Q8N5J4 1-248); settings: protein: recombinant; tags: N-terminal GST; dsDNA, one strand shown
# T8 sequence: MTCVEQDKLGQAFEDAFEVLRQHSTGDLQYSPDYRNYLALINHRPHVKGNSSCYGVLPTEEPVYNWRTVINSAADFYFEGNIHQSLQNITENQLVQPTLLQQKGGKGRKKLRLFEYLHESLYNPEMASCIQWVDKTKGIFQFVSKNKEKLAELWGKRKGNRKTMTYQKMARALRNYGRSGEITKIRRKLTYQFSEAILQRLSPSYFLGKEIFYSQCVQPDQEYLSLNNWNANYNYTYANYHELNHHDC
# How it was run: as §1
# [14] = target: ELF4 (Homo sapiens, UniProt Q99607 1-663); settings: protein: recombinant; tags: N-terminal GST; dsDNA, one strand shown
# How it was run: as §1
# [15] = target: T9, ELK4 (Homo sapiens, UniProt P28324-2 1-405); settings: protein: recombinant; tags: N-terminal GST; dsDNA, one strand shown
# T9 sequence: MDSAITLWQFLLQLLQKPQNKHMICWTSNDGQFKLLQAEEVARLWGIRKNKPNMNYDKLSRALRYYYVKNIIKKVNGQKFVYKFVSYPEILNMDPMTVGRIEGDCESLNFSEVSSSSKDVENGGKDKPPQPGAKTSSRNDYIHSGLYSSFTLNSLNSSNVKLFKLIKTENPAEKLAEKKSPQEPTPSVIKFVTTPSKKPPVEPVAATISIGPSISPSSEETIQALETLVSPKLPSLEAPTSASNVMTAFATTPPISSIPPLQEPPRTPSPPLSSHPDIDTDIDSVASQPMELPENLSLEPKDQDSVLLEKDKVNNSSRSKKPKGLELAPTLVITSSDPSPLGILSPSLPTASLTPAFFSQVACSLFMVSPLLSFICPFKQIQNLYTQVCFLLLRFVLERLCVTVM
# How it was run: as §1
# [16] = target: T10, ETV2 (Homo sapiens, UniProt O00321 1-342); settings: protein: recombinant; tags: N-terminal GST; dsDNA, one strand shown
# T10 sequence: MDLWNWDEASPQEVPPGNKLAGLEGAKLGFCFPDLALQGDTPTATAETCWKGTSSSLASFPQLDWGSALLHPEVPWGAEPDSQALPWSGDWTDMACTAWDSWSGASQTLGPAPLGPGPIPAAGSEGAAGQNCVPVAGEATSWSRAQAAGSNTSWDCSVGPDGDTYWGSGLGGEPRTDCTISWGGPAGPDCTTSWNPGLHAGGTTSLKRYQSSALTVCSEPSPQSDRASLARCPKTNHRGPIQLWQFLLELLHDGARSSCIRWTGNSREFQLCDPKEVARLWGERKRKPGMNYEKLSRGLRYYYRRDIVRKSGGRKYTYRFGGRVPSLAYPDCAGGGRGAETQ
# How it was run: as §1
# [17] = target: T11, ELF3 (Homo sapiens, UniProt P78545 1-371); settings: protein: recombinant; tags: N-terminal GST; dsDNA, one strand shown
# T11 sequence: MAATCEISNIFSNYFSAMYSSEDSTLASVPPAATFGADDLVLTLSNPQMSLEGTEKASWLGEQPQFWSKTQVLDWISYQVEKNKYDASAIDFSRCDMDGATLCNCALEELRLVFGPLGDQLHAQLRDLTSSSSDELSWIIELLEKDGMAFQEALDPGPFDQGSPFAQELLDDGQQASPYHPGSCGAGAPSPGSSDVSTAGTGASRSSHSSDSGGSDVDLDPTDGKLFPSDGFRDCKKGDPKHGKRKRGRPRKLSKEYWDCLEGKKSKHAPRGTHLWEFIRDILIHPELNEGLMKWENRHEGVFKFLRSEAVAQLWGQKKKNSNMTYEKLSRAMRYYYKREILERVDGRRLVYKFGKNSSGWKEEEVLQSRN
# How it was run: as §1
# [18] = target: ETV1 (Homo sapiens, UniProt P50549 1-477); settings: protein: recombinant; tags: N-terminal GST; dsDNA, one strand shown
# How it was run: as §1
# Chain of ELF1 (P32519 whole entry): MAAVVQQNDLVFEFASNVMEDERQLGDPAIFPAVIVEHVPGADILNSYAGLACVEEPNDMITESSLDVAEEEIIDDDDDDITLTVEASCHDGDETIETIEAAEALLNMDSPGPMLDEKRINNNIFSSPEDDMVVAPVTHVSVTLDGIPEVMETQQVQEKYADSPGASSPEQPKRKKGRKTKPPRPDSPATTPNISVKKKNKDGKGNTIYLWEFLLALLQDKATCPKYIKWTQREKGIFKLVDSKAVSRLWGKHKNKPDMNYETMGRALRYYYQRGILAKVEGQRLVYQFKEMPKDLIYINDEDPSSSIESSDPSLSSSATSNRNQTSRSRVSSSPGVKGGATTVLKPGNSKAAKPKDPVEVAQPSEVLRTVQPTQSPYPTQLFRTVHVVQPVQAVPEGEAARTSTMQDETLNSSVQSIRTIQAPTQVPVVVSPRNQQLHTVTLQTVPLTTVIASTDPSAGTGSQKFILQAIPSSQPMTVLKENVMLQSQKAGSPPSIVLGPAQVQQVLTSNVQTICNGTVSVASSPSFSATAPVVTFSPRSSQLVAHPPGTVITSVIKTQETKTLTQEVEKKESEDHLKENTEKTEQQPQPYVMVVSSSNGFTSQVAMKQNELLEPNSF
# Chain of HSF1 (Q00613 whole entry): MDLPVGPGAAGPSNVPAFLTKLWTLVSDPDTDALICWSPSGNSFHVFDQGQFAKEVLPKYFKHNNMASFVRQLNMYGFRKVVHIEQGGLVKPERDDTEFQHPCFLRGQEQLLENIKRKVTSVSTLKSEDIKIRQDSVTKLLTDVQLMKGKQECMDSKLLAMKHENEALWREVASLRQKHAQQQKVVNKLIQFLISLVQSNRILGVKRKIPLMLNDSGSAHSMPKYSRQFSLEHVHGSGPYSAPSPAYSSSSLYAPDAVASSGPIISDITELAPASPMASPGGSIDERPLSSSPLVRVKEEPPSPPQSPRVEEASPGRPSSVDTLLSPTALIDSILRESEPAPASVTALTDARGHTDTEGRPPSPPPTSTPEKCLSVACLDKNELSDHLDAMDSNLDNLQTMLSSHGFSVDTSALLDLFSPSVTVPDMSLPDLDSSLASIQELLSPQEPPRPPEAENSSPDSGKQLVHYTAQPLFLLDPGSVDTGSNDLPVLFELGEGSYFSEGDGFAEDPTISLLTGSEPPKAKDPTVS
# Chain of ELF4 (Q99607 whole entry): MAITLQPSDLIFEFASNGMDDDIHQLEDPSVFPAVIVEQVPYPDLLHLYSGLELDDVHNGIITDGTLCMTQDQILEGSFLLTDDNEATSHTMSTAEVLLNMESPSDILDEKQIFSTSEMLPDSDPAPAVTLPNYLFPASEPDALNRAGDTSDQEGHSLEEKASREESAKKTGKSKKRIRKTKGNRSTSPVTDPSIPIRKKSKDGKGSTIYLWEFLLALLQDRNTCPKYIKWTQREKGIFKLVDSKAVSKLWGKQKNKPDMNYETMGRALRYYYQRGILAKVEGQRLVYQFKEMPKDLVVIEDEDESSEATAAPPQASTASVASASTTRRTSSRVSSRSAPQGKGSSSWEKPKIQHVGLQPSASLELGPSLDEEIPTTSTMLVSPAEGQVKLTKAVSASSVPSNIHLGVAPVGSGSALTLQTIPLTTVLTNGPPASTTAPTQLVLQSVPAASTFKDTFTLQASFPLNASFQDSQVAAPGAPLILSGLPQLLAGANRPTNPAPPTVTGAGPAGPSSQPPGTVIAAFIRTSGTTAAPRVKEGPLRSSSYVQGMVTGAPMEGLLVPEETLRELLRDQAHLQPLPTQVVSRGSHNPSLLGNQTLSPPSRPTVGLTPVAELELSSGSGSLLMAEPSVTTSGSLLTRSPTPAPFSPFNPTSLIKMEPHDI
# Chain of ETV1 (P50549 whole entry): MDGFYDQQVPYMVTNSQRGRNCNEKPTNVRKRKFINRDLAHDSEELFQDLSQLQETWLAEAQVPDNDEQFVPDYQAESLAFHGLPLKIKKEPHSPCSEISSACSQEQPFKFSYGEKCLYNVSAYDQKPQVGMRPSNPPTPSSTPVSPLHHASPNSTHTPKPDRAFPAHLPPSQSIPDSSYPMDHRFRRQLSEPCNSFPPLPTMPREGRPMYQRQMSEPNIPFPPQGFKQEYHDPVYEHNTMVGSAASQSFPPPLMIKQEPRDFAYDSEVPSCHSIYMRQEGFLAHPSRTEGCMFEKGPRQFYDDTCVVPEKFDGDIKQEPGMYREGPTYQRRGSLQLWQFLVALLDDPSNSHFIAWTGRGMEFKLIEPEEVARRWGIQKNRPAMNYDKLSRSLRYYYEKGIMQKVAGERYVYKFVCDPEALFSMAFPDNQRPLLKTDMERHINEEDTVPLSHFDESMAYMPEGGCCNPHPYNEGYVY
# Chain of ETV5 (P41161 whole entry): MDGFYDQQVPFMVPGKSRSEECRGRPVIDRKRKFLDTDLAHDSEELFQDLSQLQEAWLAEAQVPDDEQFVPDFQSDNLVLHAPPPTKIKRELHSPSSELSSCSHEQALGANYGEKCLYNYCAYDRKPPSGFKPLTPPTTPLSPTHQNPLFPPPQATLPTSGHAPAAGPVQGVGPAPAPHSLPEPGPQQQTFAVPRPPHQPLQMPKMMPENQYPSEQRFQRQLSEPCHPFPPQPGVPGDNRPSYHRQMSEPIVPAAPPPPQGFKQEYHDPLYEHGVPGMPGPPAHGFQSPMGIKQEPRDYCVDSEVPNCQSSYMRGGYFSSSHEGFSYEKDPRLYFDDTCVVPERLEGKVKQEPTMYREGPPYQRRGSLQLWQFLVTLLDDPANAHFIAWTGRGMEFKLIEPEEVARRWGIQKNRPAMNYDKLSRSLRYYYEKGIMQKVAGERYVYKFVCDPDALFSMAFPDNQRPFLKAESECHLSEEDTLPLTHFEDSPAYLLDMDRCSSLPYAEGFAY
# Chain of SPIB (Q01892 whole entry): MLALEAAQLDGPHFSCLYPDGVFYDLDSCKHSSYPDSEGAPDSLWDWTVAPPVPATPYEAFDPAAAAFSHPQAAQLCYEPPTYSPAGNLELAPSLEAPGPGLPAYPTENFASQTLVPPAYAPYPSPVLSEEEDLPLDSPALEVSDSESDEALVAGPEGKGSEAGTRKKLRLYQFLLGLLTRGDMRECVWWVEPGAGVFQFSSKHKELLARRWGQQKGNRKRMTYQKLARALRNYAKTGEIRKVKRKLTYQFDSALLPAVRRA
sequence,measurement,setting,value
TGCAAC,binding signal,[1],"1.27 fold enrichment (6-mer frequency, TF over GST control)"
same,binding signal,[2],"1.32 fold enrichment (6-mer frequency, TF over GST control)"
same,binding signal,[3],"1.4 fold enrichment (6-mer frequency, TF over GST control)"
same,binding signal,[4],"1.41 fold enrichment (6-mer frequency, TF over GST control)"
same,binding signal,[5],"1.35 fold enrichment (6-mer frequency, TF over GST control)"
same,binding signal,[6],"1.36 fold enrichment (6-mer frequency, TF over GST control)"
same,binding signal,[7],"1.28 fold enrichment (6-mer frequency, TF over GST control)"
same,binding signal,[8],"1.34 fold enrichment (6-mer frequency, TF over GST control)"
same,binding signal,[9],"1.43 fold enrichment (6-mer frequency, TF over GST control)"
same,binding signal,[10],"1.39 fold enrichment (6-mer frequency, TF over GST control)"
same,binding signal,[11],"1.3 fold enrichment (6-mer frequency, TF over GST control)"
same,binding signal,[12],"1.06 fold enrichment (6-mer frequency, TF over GST control)"
same,binding signal,[13],"1.19 fold enrichment (6-mer frequency, TF over GST control)"
same,binding signal,[14],"1.3 fold enrichment (6-mer frequency, TF over GST control)"
same,binding signal,[15],"1.46 fold enrichment (6-mer frequency, TF over GST control)"
same,binding signal,[16],"1.31 fold enrichment (6-mer frequency, TF over GST control)"
same,binding signal,[17],"1.42 fold enrichment (6-mer frequency, TF over GST control)"
same,binding signal,[18],"1.4 fold enrichment (6-mer frequency, TF over GST control)"
